Assay outcomes: PubChem, National Center for Advancing Translational Sciences (NCATS)
A selection: hits, their analogues and other compounds. The true share with any hit is near 4.7%.
D1 PAM: potentiators of human D1 dopamine receptor. P21728. HEK293 TREx D1 cells, calcium flux, dopamine EC20 potentiation. potentiation, % at 10 µM. 360,000 compounds, 0.036% hits; in the data active = potentiation above about 30%; also: 0% is about no effect
Target sequence (P21728 whole entry, looked up): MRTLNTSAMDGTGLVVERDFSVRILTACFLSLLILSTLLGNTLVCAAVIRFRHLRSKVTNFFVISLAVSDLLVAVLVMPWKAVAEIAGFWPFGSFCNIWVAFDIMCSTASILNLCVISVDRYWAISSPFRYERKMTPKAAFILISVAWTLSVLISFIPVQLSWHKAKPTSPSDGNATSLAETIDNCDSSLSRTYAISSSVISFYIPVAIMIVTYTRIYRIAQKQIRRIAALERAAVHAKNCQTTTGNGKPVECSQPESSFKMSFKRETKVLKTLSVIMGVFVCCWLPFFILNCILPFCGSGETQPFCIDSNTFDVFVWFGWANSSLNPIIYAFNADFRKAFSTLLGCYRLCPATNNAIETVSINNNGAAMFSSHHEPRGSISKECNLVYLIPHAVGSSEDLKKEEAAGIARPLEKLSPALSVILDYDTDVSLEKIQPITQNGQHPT
D1 agonist: human D1 receptor agonism | HEK293 T-REx D1 cells, calcium flux, agonist mode | P21728 | activation, % at 2 µM | 360,000 compounds, 1% hits; also: 0% is about no effect
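Inducible HEK293 T-REx D1 cells, force-coupled to calcium signalling, were plated at 4000 cells/well with tetracycline and held overnight at 30 C. After no-wash calcium dye loading, compound-evoked calcium rise over 180 s flagged agonists.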
TRHR PAM: TRH receptor (human) allosteric enhancement | 360,000 compounds, 0.66% hits | enhancement, % at 2 µM | TRHR cells, fluo-8 calcium fluorescence, EC20 TRH enhancement | P34981 | AID 493056; in the data active = enhancement above about 30%; also: 0% is about no effect
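Enhancer read-out: after compound pinning and an initial kinetic agonist-mode read, an EC20 of TRH (10 nM final) was injected and fluo-8 calcium signal (Ex 480/Em 530) followed at 1 s/cycle for 100 cycles in TRHR-expressing cells.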
TRHR ag: TRH receptor (human) agonism. P34981. TRHR cells, calcium flux fluo-8, FDSS agonist mode. activation, % at 2 µM. 360,000 compounds, 0.18% hits. AID 493084; also: 0% is about no effect
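Read-out: compound-evoked intracellular calcium rise in TRHR cells, fluo-8 dye, kinetic FDSS fluorescence at 1 s/cycle following a 10-cycle baseline. Cells cultured overnight before dye loading (30 min–1.5 h, RT).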
D1 antagonist: antagonists of human D1 dopamine receptor | 360,000 compounds, 3.2% hits | activity change, negative = inhibition, % at 10 µM | P21728 | AID 504652 | HEK293 TREx D1 cells, calcium flux, dopamine EC80; active compounds read low; in the data active = activity change below about -30%; also: % is scaled to controls: 0 for no effect and ±100 for the full control effect
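Allosteric or orthosteric antagonism assessed as attenuation of the calcium response to EC80 dopamine, added 180 s after compound, in induced HEK293 Trex D1 cells loaded with no-wash calcium dye.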
* marks the source's active call; other numbers are inactive results; / = not tested or not shown. Rule as the data show it, unless noted: active = activation above about 30%; inactive = the rest.

SMILES | D1 PAM | D1 agonist | TRHR PAM | TRHR ag | D1 antagonist
CN(C)CCNC(=O)c1cc2c(s1)-c1ccc(Cl)cc1SC2 | -9 | 16 | -10 | 5 | -48*
CN(C)c1ccc(C(CNS(=O)(=O)c2ccc(Br)cc2)N2CCCC2)cc1 (stereo not given) | 2 | 0 | 6 | 1 | -21
S=c1sc2ccccc2n1CCc1ccncc1 | -8 | 6 | -3 | -1 | -39*
COc1ccccc1NC(=O)C1=C(C)Nc2nc(SCC(=O)c3ccc(C)cc3)nn2C1c1ccc(F)cc1 (stereo not given) | 1 | 2 | 2 | 0 | -1
O=C(CN1CCOCC1)Nc1cc(C(F)(F)F)ccc1Cl | -3 | 3 | -2 | -2 | 1
COc1ccc(N2CCN(C(=O)c3cnn(-c4ccc(F)cc4)c3-n3cccc3)CC2)cc1 | -1 | 0 | 0 | -1 | -11
Cc1c(C(=O)N(C)C)sc2c1c(=O)n(-c1ccc(Cl)c(Cl)c1)c(=O)n2CC(=O)Nc1ccc(Br)cc1F | -1 | 2 | 14 | 2 | 9
O=C(CC1C(=O)NCCN1Cc1c(F)cccc1Cl)NCCCN1CCCC1=O (stereo not given) | 2 | 1 | 4 | 0 | -39*
Cc1cccc(-c2nc(C)c(CCNC(=O)C(=O)Nc3cccc(Cl)c3C)s2)c1 | -2 | 0 | -4 | 0 | 6
CN1CCc2c(sc(NC(=O)c3cc4cc([N+](=O)[O-])ccc4s3)c2C(N)=O)C1 | -1 | 3 | -3 | 0 | 3
CCCn1nnnc1SCC(=O)NC1CCCC1 | 3 | 2 | 1 | 0 | 4
Cc1onc(-c2ccccc2)c1C(=O)Nc1nnc(C(C)C)s1 | 1 | 4 | 1 | 0 | 10
CN(CC(=O)Nc1ccccc1Cl)C(=O)Cn1cc(C(F)(F)F)ccc1=O | 0 | -2 | -8 | 0 | -33*
O=C(NC1CCCC1)c1cnn(-c2ccc(F)cc2F)c1C1CCNCC1 | -6 | 2 | 14 | -2 | 3
COc1ccc(NC(=S)Nc2ccc3nccnc3c2)cc1 | -5 | 3 | 5 | 1 | -34*
COc1cccc(C(=O)C2CCCN(Cc3cccn3-c3ccccn3)C2)c1 (stereo not given) | -6 | 26 | -1 | 0 | -32*
O=C(c1ccc(COc2ccccc2Cl)o1)N1CCN(Cc2ccc3c(c2)OCO3)CC1 | -2 | 2 | 8 | 0 | 9
Cc1[nH]c2ccccc2c1SCC(=O)N1CCCCC1 | -4 | 2 | 0 | 0 | -17
COCCNC(=O)C1=CC(c2ccc3c(c2)OCO3)=NS(=O)(=O)N1C | 0 | 1 | -1 | 1 | 0
Cc1noc(C)c1C(=O)Nc1nc(-c2ccc([N+](=O)[O-])cc2)cs1 | -8 | 25 | -6 | 0 | -51*
Clc1ccc(Nc2c(-c3ccccc3Cl)nc3ccc(Cl)cn23)cc1 | -2 | 0 | 12 | 0 | -41*
CNC(=O)C1CC(=O)N/C(=N/N=C(\C)c2cccs2)S1 (stereo not given) | 0 | 0 | -1 | 0 | -32*
OC(CNCc1cccs1)c1ccccc1 (stereo not given) | -5 | 4 | 1 | 0 | -41*
COc1ccc(NC(=S)NC(C)Cc2cccs2)cc1 (stereo not given) | -1 | 2 | 12 | -1 | 4
COc1ccc(N2CC(NC(=O)COc3cccc(C)c3)CC2=O)cc1OC (stereo not given) | 0 | 33* | -5 | 0 | /
SMILES | D1 PAM | D1 agonist | TRHR PAM | TRHR ag | D1 antagonist
CC1CC(=O)N(c2ccc(C(C)C)cc2)C(=O)C1 | -5 | 6 | 8 | 1 | -32*
Cc1cc(-c2nnc(SCC(=O)Nc3ccccc3C(F)(F)F)o2)c(C)n1-c1ccccc1 | -4 | 52* | 6 | 8 | -1
COc1ccc(-c2nc3ccccn3c2NCc2ccc3c(c2)OCO3)cc1 | -7 | 0 | 2 | 0 | 4
COc1cc(CN(C(=O)c2ccccc2)c2ccccn2)cc(OC)c1OC | 0 | 2 | -2 | 0 | -5
CC(C)Cc1[nH]c(=O)c(C#N)c2c1COC(C)(C)C2 | -5 | 1 | 0 | 0 | -33*
CCc1ccc2oc(C(=O)Nc3cccc(C(F)(F)F)c3)cc(=O)c2c1 | 1 | 3 | 45* | 0 | -16
O=c1nc(/C=C/c2ccc(-c3ccc(F)cc3)o2)cc(C(F)(F)F)[nH]1 | 0 | 98* | 15 | 26 | -20
CN1CCN(Cc2ccc(Sc3ccc(Cl)cc3)c([N+](=O)[O-])c2)CC1 | 0 | 79* | 4 | -2 | -22
CCN(CC)CCCNC(=O)Cc1csc2nc(-c3ccc(Cl)cc3)cn12 | -2 | 0 | 8 | 1 | 2
